# In the supplement of paper PMC7366291:
# Counter-ions that a name gives are not always drawn. ± gives the standard deviation of the averaged measurements.
# Tested on: Danio rerio Tg(wt1b:EGFP) embryo, pronephros
# Assay: glomerular width (mean of left and right), fold change vs DMSO control; higher = wider glomerulus
# Settings: 25 µM; exposure: 24-48 hpf
# Outline: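 Using a Fiji macro, distances and angles were calculated from 16 reference points set by hand on maximum projections of pronephroi imaged dorsally (470 nm, 10 z-slices) in agarose-filled 96-well plates. The dechorionated Tg(wt1b:EGFP) zebrafish embryos had received 25 μM compound in 0.5% DMSO in HEPES-buffered E3 with 0.003% PTU from 24 to 48 hpf at 28.5°C. Values more than 2 SD from a feature's mean were excluded. Each feature appears as a fold change over the mean of DMSO-treated embryos from the same day.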
row,SMILES,glomerular width
1,O=P1(NCCCl)OCCCN1CCCl (stereo not given) [Ifosfamide],0.999 ± 0.045
2,CC[C@@H](CO)NC(=O)[C@@H]1C=C2c3cccc4[nH]cc(c34)C[C@H]2N(C)C1 [Methylergometrine maleate],0.927 ± 0.056
3,CNC(C)(C)Cc1ccccc1 [Mephentermine hemisulfate],1.08 ± 0.036
4,CCC1(C)CC(=O)NC(=O)C1 [Bemegride],0.997 ± 0.013
5,CN(C)C(=O)Oc1cc(OC(=O)N(C)C)cc(C(O)CNC(C)(C)C)c1 (stereo not given) [Bambuterol hydrochloride],0.915 ± 0.035
6,C[C@]12CC[C@@H](O)C[C@H]1CC[C@@H]1[C@@H]2CC[C@]2(C)C(=O)CC[C@@H]12 [3-alpha-Hydroxy-5-beta-androstan-17-one],0.982 ± 0.066
7,CCC(COC(=O)c1cc(OC)c(OC)c(OC)c1)(c1ccccc1)N(C)C (stereo not given) [Trimebutine],0.9518 ± 0.0092
8,COc1ccc2c(c1)[C@]13CCCC[C@@H]1[C@H](C2)N(C)CC3 [Dextromethorphan hydrobromide monohydrate],0.9098 ± 0.004
9,CC(=O)O[C@H]1C[C@@H]2CC[C@@H]3[C@H](CC[C@@]4(C)[C@H]3C[C@H]([N+]3(C)CCCCC3)[C@@H]4OC(C)=O)[C@@]2(C)C[C@@H]1[N+]1(C)CCCCC1 [Pancuronium bromide],0.928 ± 0.13
10,C#C[C@]1(O)CC[C@H]2[C@@H]3CCC4=CC(=O)CCC4=C3C=C[C@@]21CC [Gestrinone],1.119 ± 0.0059
11,COc1ccc(CN2CCNCC2)c(OC)c1OC [Trimetazidine dihydrochloride],0.96 ± 0.014
12,CN1[C@@H]2CC[C@H]1C[C@@H](OC(=O)[C@H](CO)c1ccccc1)C2 [Hyoscyamine (L)],1.06 ± 0.03
13,C[C@@H]1C[C@@H]([C@H](O)CC2CC(=O)NC(=O)C2)C(=O)[C@@H](C)C1 [Cycloheximide],0.604 ± 0.14
14,NCCCNCCSP(=O)(O)O [Amifostine],1.04 ± 0.037
15,CC(C)N(CCC(C(N)=O)(c1ccccc1)c1ccccn1)C(C)C (stereo not given) [Disopyramide],1.09 ± 0.086
16,C[N+]1(C)[C@@H]2CC[C@H]1C[C@@H](OC(=O)C(CO)c1ccccc1)C2 (stereo not given in full) [Methylatropine nitrate],0.936 ± 0.028
17,Oc1ccc2c3c1O[C@H]1[C@@H](O)CC[C@@]4(O)[C@@H](C2)N(CC2CCC2)CC[C@]314 [Nalbuphine hydrochloride],1 ± 0.033
18,C=CC[C@]1(O)CC[C@H]2[C@@H]3CCC4=CC(=O)CCC4=C3C=C[C@@]21C [Altrenogest],1.07 ± 0.0053

row,SMILES,glomerular width
1,C[C@]12CC[C@@H]3c4ccc(OC(=O)N(CCCl)CCCl)cc4CC[C@H]3[C@@H]1CC[C@@H]2O [Estramustine],0.792 ± 0.018
2,"NCC(O)c1ccc(O)cc1 (racemic) [(+,-)-Octopamine hydrochloride]",0.94 ± 0.042
3,C#CCN(C)[C@H](C)Cc1ccccc1 [Selegiline hydrochloride],0.969 ± 0.055
4,CN1C(=O)CCS(=O)(=O)C1c1ccc(Cl)cc1 (stereo not given) [Chlormezanone],1.05 ± 0.11
5,O=P1(N(CCCl)CCCl)NCCCO1 (stereo not given) [Cyclophosphamide],0.913 ± 0.0021
6,CC(=O)NC1CCSC1=O (racemic) [N-Acetyl-DL-homocysteine Thiolactone],1.07 ± 0.041
7,CCC1(c2cccc(O)c2)CCCCN(C)C1 (stereo not given) [Meptazinol hydrochloride],0.967 ± 0.024
8,NC(=O)C[S+]([O-])C(c1ccccc1)c1ccccc1 (stereo not given) [Modafinil],1.09 ± 0.073
9,CC(C)CC(N(C)C)C1(c2ccc(Cl)cc2)CCC1 (stereo not given) [Sibutramine hydrochloride],0.995 ± 0.021
10,O=[N+]([O-])O[C@@H]1CO[C@H]2[C@@H]1OC[C@@H]2O [Isosorbide mononitrate],1.04 ± 0.019
11,CN1C[C@H](CNC(=O)OCc2ccccc2)C[C@@H]2c3cccc4c3c(cn4C)C[C@H]21 [Metergoline],0.9966 ± 0.0098
12,CC(=O)OC1CN2CCC1CC2 (stereo not given) [Aceclidine Hydrochloride],1.053 ± 0.01
13,Fc1ccc(C(OCCN2CCN(CCCc3ccccc3)CC2)c2ccc(F)cc2)cc1,0.737 ± 0.028
14,C=CCN1CC[C@]23c4c5ccc(O)c4O[C@H]2C(=O)CC[C@@]3(O)[C@H]1C5 [Naloxone hydrochloride],1.01 ± 0.055
15,C1CCc2nnnn2CC1 [Pentylenetetrazole],0.994 ± 0.07
16,C[C@]12CC[C@H](O)C[C@H]1CC[C@@H]1[C@@H]2CC[C@]2(C)[C@@H](C3=CC(=O)OC3)CC[C@]12O [Digitoxigenin],1.0869 ± 0.00048
17,CC(C)[N+](C)(CCC(C(N)=O)(c1ccccc1)c1ccccc1)C(C)C [Isopropamide iodide],1.0283 ± 0.001
